Source: PubChem BioAssay AID651956 (Broad Institute, 2012)
Entries with a potency or affinity are not part of this list. Records with an inconclusive call do not appear. Calls of active or inactive are those of the source.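 Rule for the calls: active = in every test run, a fitted half-maximal concentration for signal decrease at or below twice the highest tested concentration; inconclusive = runs disagree, flat 30 to 70% decrease, or poor fit; inactive = the rest.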

experiment: miR-122 activators in hepatoma reporter cells, dose response, cell-based, Huh7 psiCHECK-miR122, Renilla luciferase, cherry-picked (AID 651956); settings: 48 h; series mostly up to 35 µM;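 note: Renilla luciferase from a miR-122 sensor reporter so lower signal means miR-122 activation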

outcome, inactive:
CC1(C)CC(=O)c2cnc(NC(=O)c3ccco3)nc2C1, CCCNC(=O)N1C[C@@H]2[C@H](c3ccccc31)[C@H](CO)N2C(=O)C1CCOCC1, CN1C(=O)c2cc(NC(=O)c3ccno3)ccc2OC[C@H]2O[C@@H](CC(=O)NCC3CC3)CC[C@@H]21, O=C(Nc1ccc(CN2CCOCC2)cc1)c1ccc(-c2ccc(Cl)cc2Cl)o1, C/C=C/c1ccc([C@@H]2[C@@H](CN(C(=O)COC)C(C)C)N(C(C)=O)[C@H]2CO)cc1, Cc1ccc(-n2c(Cc3ccccc3)n[nH]c2=S)cc1, c1ccc(CCCNCCCn2cnc3c(OCc4ccccc4)ncnc32)cc1, O=C(NC[C@@H]1[C@@H](c2ccccc2)[C@H](CO)N1C(=O)C1CCC1)NC1CCCC1, CC(=O)N1[C@H](CNC(=O)C2CC2)[C@H](c2ccc(-c3cccc(F)c3)cc2)[C@@H]1CO, CN1C(=O)c2cc(NC(=O)c3cccc(C(F)(F)F)c3)ccc2OC[C@@H]2O[C@@H](CC(=O)NCCN3CCCC3)CC[C@@H]21, COc1cccc(C(=O)N2C[C@H]3[C@@H](c4ccccc42)[C@H](CO)N3C(C)=O)c1, Cc1cc(C(F)F)n2ncc(C(=O)NCCc3ccccc3Cl)c2n1, CN1C(=O)c2cc(NC(=O)c3cccc(F)c3)ccc2OC[C@H]2O[C@H](CC(=O)NC3CCC3)CC[C@@H]21, COCCNC(=O)C[C@H]1CC[C@@H]2[C@@H](COc3ccc(NS(=O)(=O)c4ccc(Cl)cc4)cc3C(=O)N2C)O1, CCC(=O)N1[C@H](CO)[C@H]2c3ccccc3N(C(=O)CC(F)(F)F)C[C@H]21, O=C(NCC(c1cccnc1)N1CCOCC1)NC1CCCCC1 (centres undefined), COCC(=O)N(C)C[C@@H]1[C@H](c2ccc(-c3ccccc3)cc2)[C@@H](CO)N1C(C)=O, CO[C@@H]1CN(C)C(=O)c2ccc(NS(=O)(=O)c3cccc(F)c3)cc2OC[C@@H](C)NC[C@H]1C, CN1C(=O)c2cc(NC(=O)c3cccs3)ccc2OC[C@H]2O[C@H](CC(=O)NCCN3CCCCC3)CC[C@H]21, CCNC(=O)C[C@H]1CC[C@H]2[C@@H](COc3ccc(NC(=O)c4ccccc4)cc3C(=O)N2C)O1, CC(=O)N(C)C[C@@H]1[C@@H](c2ccc(-c3cccc(C#N)c3)cc2)[C@H](CO)N1C(C)=O, O=C(Nc1ncc(Cc2cccc(C(F)(F)F)c2)s1)c1ccc(-c2cccc([N+](=O)[O-])c2)o1, CCOc1ccc(C(CCc2ccccc2)NC(=O)c2ccccc2F)cc1OCC (centres undefined), CO[C@@H]1CN(C)C(=O)c2ccc(NS(C)(=O)=O)cc2OC[C@H](C)N(C(=O)CN(C)C)C[C@@H]1C, CNC(=O)C[C@@H]1CC[C@H]2[C@@H](COc3ccc(NC(=O)NC(C)C)cc3C(=O)N2C)O1, CN1C(=O)c2cc(NS(=O)(=O)c3cccc(F)c3)ccc2OC[C@H]2O[C@@H](CC(=O)NCCN3CCCCC3)CC[C@H]21, CCCNC(=O)Nc1ccc2c(c1)C(=O)N(C)[C@@H]1CC[C@H](CC(=O)O)O[C@H]1CO2, CN(C)CCNC(=O)C1CC(=O)N(c2ccc(F)c(Cl)c2)C1 (centres undefined), O=C(Oc1c(CN2CCOCC2)cc(Cl)c2cccnc12)c1ccc(F)cc1, CC#CCCCC(=O)Nc1ccccc1C(=O)O, CNC(=O)C[C@H]1CC[C@H]2[C@@H](COc3ccc(NC(=O)C(C)C)cc3C(=O)N2C)O1, CNC(=O)C[C@H]1CC[C@@H]2[C@@H](COc3ccc(NC(=O)C(C)C)cc3C(=O)N2C)O1, COCCN(C[C@@H]1[C@@H](c2ccccc2)[C@H](CO)N1C(=O)C1CCC1)C(C)=O, CCNC(=O)Nc1ccc2c(c1)C(=O)N(C)[C@H]1CC[C@H](CC(=O)NCc3ccccc3F)O[C@H]1CO2, C[C@@H]1CN([C@@H](C)CO)S(=O)(=O)c2ccc(-c3ccccc3F)cc2O[C@@H]1CN(C)Cc1cccnc1, CCCC(=O)Nc1ccc2c(c1)C(=O)N(C)[C@@H]1CC[C@H](CC(=O)NCc3cccc(F)c3)O[C@H]1CO2, C[C@@H]1CN([C@@H](C)CO)C(=O)c2cc(NC(=O)Nc3ccc(C(F)(F)F)cc3)ccc2O[C@@H]1CN(C)CC1CCCCC1, CN1C(=O)c2cc(NC(=O)Nc3ccccc3Cl)ccc2OC[C@H]2O[C@H](CC(=O)O)CC[C@H]21, CCCNC(=O)Nc1ccc2c(c1)C(=O)N(C)[C@@H]1CC[C@H](CC(=O)NCC3CCCCC3)O[C@H]1CO2
